Test results: the supplement of paper PMC10849652
The full data set covers some 7,900 targets. This sample favours those with a hit. About 0.6% of all pairs of compound and target were hits. A number with no mark means an inactive call.

Tests used:
Assay in all cases: log2 fold change, soluble protein after heating vs DMSO (PISA); higher = thermal stabilisation; K562 cells, 10 uM, 30 min; active = over 0.2 and 3.5 SD of the protein, either way, in both replicates (recomputed)
[1] = compound: CS(=O)(=O)c1ccc(-c2cnc(N)c(C(=O)Nc3ccccc3)n2)cc1
Summary of the method: (§1)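 K562 cells at 2×10^6 cells/mL were given 10 μM compound for 30 min. Aliquots then went through 3 min of heating across 48°C-58°C, were pooled, and were extracted in PBS with 0.5% NP-40 at 4°C, and the supernatant after 21,000xg for 90 min was quantified by TMTpro 16plex LC-MS/MS with channel sums equalised. Thermal stability relative to control samples, from duplicates, is given as log2 fold change.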

crizotinib = compound: C[C@@H](Oc1cc(-c2cnn(C3CCNCC3)c2)cnc1N)c1c(Cl)ccc(F)c1Cl [crizotinib]
Summary of the method: as §1

[2] = compound: C[C@H](C1=CC=C(C=C1)C(=O)NC2=C3C=CNC3=NC=C2)N
Summary of the method: as §1

duvelisib = compound: C[C@H](Nc1ncnc2nc[nH]c12)c1cc2cccc(Cl)c2c(=O)n1-c1ccccc1 [duvelisib]
Summary of the method: as §1

gandotinib = compound: Cc1cc(Nc2cc(CN3CCOCC3)c3nc(C)c(Cc4ccc(Cl)cc4F)n3n2)n[nH]1 [gandotinib]
Summary of the method: as §1

tozasertib = compound: Cc1cc(Nc2cc(N3CCN(C)CC3)nc(Sc3ccc(NC(=O)C4CC4)cc3)n2)n[nH]1 [tozasertib]
Summary of the method: as §1

[3] = compound: Cc1cc(SCc2sc(-c3ccc(C(F)(F)F)cc3)nc2C)ccc1OCC(=O)O
Summary of the method: as §1

doramapimod = compound: Cc1ccc(-n2nc(C(C)(C)C)cc2NC(=O)Nc2ccc(OCCN3CCOCC3)c3ccccc23)cc1 [doramapimod]
Summary of the method: as §1

ispinesib = compound: Cc1ccc(C(=O)N(CCCN)[C@@H](c2nc3cc(Cl)ccc3c(=O)n2Cc2ccccc2)C(C)C)cc1 [ispinesib]
Summary of the method: as §1

bafetinib = compound: Cc1ccc(NC(=O)c2ccc(CN3CC[C@H](N(C)C)C3)c(C(F)(F)F)c2)cc1Nc1nccc(-c2cncnc2)n1 [bafetinib]
Summary of the method: as §1

[4] = compound: Cc1cccc(CC(=O)N2CCc3c2ccc(-c2cn(C)c4ncnc(N)c24)c3F)n1
Summary of the method: as §1

nilotinib = compound: Cc1cn(-c2cc(NC(=O)c3ccc(C)c(Nc4nccc(-c5cccnc5)n4)c3)cc(C(F)(F)F)c2)cn1 [nilotinib]
Summary of the method: as §1

[5] = compound: Cc1nc(Nc2n[nH]c3c2CN(C(=O)N[C@H](CN(C)C)c2ccccc2)C3(C)C)c2sccc2n1
Summary of the method: as §1

dasatinib = compound: Cc1nc(Nc2ncc(C(=O)Nc3c(C)cccc3Cl)s2)cc(N2CCN(CCO)CC2)n1 [dasatinib]
Summary of the method: as §1

[6] = compound: Cc1ncc(-c2ccnc(Nc3ccc(S(C)(=O)=O)cc3)n2)n1C(C)C
Summary of the method: as §1

[7] = compound: Cn1cc(-c2ccc3c(c2)CCN3C(=O)Cc2cccc(C(F)(F)F)c2)c2c(N)ncnc21
Summary of the method: as §1

[8] = compound: Cn1cc(-c2ccc3nnc(C(F)(F)c4ccc5ncccc5c4)n3n2)cn1
Summary of the method: as §1

tipifarnib = compound: Cn1cncc1[C@@](N)(c1ccc(Cl)cc1)c1ccc2c(c1)c(-c1cccc(Cl)c1)cc(=O)n2C [tipifarnib]
Summary of the method: as §1

mubritinib = compound: FC(F)(F)c1ccc(/C=C/c2nc(COc3ccc(CCCCn4ccnn4)cc3)co2)cc1 [mubritinib]
Summary of the method: as §1

[9] = compound: C[C@@H]1COCCN1C2=NC(=NC(=C2)C3(CC3)S(=O)(=O)C)C4=C5C=CNC5=CC=C4
Summary of the method: as §1

Chain of UniProt Q6P3W2 (Q6P3W2 whole entry, looked up): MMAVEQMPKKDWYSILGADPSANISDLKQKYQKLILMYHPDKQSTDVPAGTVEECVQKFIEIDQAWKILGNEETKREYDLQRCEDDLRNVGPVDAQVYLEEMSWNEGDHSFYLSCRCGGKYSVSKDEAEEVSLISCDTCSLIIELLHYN
Chain of UniProt Q92556 (Q92556 whole entry, looked up): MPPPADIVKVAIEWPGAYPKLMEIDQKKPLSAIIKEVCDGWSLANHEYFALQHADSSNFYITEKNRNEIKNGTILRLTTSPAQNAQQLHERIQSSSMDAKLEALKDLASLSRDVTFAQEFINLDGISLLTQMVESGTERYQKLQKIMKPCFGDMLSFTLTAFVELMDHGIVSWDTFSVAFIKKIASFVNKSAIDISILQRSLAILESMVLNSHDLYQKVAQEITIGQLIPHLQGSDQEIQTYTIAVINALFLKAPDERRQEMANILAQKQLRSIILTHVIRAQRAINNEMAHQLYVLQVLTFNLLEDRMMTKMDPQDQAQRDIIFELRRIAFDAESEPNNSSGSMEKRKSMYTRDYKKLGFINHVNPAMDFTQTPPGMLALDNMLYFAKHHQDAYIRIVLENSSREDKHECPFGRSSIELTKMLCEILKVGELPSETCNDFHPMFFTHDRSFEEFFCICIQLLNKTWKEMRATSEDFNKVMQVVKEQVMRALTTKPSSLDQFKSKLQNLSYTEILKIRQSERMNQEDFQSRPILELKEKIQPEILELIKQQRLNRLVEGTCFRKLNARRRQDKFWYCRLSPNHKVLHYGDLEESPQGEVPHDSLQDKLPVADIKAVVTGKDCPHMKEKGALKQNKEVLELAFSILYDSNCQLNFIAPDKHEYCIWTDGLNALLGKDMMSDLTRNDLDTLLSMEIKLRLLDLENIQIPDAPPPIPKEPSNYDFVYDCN
Chain of UniProt Q9H777 (Q9H777 whole entry, looked up): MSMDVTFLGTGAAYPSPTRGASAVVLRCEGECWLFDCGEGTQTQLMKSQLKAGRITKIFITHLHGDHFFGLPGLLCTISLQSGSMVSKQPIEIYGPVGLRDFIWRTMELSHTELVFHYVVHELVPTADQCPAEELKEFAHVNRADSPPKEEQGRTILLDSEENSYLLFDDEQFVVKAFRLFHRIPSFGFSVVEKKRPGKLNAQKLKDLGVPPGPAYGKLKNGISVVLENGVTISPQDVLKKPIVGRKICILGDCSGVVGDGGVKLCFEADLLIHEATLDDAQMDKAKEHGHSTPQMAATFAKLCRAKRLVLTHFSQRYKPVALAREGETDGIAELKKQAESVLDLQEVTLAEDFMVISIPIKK
Chain of UniProt Q9UBM7 (Q9UBM7 whole entry, looked up): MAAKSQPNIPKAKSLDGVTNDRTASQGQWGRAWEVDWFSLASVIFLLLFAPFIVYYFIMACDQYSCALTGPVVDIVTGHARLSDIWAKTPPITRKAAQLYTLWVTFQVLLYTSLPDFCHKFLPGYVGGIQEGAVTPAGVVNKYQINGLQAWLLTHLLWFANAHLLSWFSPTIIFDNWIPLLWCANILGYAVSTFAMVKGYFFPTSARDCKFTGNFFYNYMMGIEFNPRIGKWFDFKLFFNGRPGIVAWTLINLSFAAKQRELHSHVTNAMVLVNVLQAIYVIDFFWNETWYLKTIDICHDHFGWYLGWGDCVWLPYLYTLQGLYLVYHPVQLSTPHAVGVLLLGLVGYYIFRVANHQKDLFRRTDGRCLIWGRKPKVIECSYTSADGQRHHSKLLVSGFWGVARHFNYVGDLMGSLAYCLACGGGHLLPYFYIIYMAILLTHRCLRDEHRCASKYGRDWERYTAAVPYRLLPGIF
Chain of UniProt P50570 (P50570 whole entry, looked up): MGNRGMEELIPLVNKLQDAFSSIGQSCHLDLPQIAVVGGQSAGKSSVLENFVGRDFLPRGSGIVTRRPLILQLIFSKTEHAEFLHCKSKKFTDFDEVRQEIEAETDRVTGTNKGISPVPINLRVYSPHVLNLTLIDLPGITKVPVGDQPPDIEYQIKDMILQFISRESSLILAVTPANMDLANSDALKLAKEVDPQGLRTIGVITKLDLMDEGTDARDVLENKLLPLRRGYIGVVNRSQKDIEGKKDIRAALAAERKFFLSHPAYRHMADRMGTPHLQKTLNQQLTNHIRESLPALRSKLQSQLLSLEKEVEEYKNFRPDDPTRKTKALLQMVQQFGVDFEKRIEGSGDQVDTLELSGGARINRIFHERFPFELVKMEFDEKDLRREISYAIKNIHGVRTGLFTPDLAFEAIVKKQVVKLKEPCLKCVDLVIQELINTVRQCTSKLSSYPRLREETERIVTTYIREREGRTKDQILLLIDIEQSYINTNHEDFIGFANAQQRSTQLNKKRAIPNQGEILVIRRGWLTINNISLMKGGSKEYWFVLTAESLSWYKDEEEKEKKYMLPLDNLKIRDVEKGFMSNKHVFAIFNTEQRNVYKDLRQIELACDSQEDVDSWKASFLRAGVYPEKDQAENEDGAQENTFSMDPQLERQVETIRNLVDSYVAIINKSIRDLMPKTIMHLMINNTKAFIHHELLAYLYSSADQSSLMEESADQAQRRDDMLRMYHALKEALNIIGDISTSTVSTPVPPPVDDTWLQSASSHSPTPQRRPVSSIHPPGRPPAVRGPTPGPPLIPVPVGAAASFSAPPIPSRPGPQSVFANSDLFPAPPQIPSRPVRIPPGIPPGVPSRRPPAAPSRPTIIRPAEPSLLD
Chain of UniProt Q9BPY3 (Q9BPY3 whole entry, looked up): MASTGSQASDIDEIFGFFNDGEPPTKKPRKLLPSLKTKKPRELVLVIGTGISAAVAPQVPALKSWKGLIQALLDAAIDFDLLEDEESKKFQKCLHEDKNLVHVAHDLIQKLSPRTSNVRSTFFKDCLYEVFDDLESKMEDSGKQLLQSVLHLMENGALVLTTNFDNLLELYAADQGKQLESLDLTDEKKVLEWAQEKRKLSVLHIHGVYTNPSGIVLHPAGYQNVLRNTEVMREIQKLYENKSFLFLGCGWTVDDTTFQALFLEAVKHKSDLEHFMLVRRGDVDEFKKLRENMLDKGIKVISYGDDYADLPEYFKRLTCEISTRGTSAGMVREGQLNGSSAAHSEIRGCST
Chain of UniProt Q13409 (Q13409 whole entry, looked up): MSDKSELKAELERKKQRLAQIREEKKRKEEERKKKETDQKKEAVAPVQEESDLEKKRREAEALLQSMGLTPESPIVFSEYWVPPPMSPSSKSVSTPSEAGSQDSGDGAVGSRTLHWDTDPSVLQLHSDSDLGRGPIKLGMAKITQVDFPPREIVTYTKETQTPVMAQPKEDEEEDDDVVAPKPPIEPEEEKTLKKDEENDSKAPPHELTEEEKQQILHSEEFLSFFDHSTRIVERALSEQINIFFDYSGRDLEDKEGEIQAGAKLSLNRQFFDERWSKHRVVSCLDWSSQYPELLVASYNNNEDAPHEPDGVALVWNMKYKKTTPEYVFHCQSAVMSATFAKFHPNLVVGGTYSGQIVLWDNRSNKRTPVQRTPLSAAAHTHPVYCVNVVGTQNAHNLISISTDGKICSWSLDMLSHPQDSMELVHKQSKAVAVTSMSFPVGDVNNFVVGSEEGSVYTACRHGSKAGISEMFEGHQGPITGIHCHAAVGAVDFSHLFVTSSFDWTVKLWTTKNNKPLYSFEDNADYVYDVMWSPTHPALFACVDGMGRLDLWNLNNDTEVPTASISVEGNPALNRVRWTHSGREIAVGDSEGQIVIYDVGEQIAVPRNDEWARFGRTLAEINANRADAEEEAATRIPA
Chain of UniProt P32519 (P32519 whole entry, looked up): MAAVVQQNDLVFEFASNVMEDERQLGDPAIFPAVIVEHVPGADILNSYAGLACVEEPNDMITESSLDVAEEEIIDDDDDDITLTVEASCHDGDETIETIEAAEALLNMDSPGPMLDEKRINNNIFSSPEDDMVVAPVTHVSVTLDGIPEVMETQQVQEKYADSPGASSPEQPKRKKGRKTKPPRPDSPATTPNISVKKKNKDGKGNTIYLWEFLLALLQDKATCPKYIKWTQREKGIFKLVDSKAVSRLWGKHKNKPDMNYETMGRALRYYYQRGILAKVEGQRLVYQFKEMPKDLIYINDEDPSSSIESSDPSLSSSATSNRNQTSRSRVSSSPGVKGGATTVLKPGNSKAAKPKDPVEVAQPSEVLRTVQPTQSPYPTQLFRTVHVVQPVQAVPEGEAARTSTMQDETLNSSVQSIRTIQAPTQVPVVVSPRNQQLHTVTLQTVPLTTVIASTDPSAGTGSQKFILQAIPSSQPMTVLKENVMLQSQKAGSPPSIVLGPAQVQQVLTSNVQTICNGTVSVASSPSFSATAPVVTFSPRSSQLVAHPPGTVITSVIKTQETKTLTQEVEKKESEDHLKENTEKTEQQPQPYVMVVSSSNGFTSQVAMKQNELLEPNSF
Chain of UniProt Q9NQZ7 (Q9NQZ7 whole entry, looked up): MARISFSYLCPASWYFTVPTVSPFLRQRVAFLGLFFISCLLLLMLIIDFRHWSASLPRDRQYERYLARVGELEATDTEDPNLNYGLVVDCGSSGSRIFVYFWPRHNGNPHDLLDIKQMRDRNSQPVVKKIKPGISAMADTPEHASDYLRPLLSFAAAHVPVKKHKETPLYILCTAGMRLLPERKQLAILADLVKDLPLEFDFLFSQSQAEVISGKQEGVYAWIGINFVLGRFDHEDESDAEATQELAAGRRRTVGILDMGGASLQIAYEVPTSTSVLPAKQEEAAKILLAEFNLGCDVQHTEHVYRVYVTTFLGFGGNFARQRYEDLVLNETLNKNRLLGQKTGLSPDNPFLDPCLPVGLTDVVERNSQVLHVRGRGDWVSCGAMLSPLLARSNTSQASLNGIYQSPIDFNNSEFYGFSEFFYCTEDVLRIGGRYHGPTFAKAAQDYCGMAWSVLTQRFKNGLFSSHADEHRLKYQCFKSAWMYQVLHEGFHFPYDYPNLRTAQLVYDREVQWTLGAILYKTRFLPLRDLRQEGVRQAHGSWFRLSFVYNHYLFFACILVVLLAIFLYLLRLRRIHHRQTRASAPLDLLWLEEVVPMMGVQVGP
Chain of UniProt Q8N8J7 (Q8N8J7 whole entry, looked up): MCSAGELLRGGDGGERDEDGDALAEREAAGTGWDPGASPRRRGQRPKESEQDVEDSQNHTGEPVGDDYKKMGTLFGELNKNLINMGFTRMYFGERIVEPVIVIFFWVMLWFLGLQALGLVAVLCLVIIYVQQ

Target | log2 fold change [1] | log2 fold change (crizotinib) | log2 fold change [2] | log2 fold change (duvelisib) | log2 fold change (gandotinib) | log2 fold change (tozasertib) | log2 fold change [3] | log2 fold change (doramapimod) | log2 fold change (ispinesib) | log2 fold change (bafetinib) | log2 fold change [4] | log2 fold change (nilotinib) | log2 fold change [5] | log2 fold change (dasatinib) | log2 fold change [6] | log2 fold change [7] | log2 fold change [8] | log2 fold change (tipifarnib) | log2 fold change (mubritinib) | log2 fold change [9]
FAM241A (UniProt Q8N8J7) | -0.235 | 0.117 | -0.007 | -0.016 | -0.077 | -0.027 | -0.034 | -0.018 | -0.069 | -0.143 | -0.056 | -0.027 | 0.029 | 0.02 | -0.095 | 0.046 | 0.049 | 0.008 | 0.028 | 
CTSC (UniProt P53634) | 0.042 | -0.037 | -0.062 | 0.018 | 0 | 0.063 | -0.047 | 0.013 | -0.057 | -0.452 (active) | -0.004 | -0.008 | 0 | 0.046 | -0.033 | 0.041 | 0.004 | -0.039 | 0.056 | -0.015
ENTPD7 (UniProt Q9NQZ7) | 0.256 | 0.084 |  | -0.178 |  | 0.185 | 0.014 | 0.025 |  | -0.165 |  | -0.104 | -0.17 | -0.235 | 0.056 |  |  | 0.163 | 0.097 | -0.037
DYNC1I2 isoform 2 (UniProt Q13409) | 0.185 | -0.05 | -0.647 (active) |  |  | 0.044 |  | -0.079 | 0.06 | -0.038 |  |  |  |  |  | -0.311 | -0.067 | 0.177 | 0.067 | -0.02
ERCC2 (UniProt P18074) | 0.011 | 0.059 | -0.013 | -0.035 | -0.035 | -0.014 | 0.08 | 0.031 | -0.045 | 0.094 | 0.061 | -0.014 | -0.175 | -0.185 | -0.022 | 0.05 | 0.01 | -0.062 | 0.114 | -0.046
DSN1 (UniProt Q9H410) | -0.015 | -0.016 | -0.05 | 0.098 |  | 0.026 | -0.07 | 0.007 | 0.055 | 0.063 |  | 0.082 | -0.217 | -0.242 | 0.104 | 0.041 | 0.059 | 0.027 | -0.03 | 0.086
DIAPH1 (UniProt O60610) | 0.047 | -0.152 | 0.168 | -0.058 | -0.063 | 0.153 | 0.125 | 0.135 | -0.089 | 0.088 | 0.057 | -0.011 | -0.197 | -0.055 | 0.077 | -0.083 | -0.035 | -0.077 | 0.039 | -0.054
ELF1 (UniProt P32519) | 0.093 | -0.06 | -0.007 | 0.032 |  | 0.008 | 0.057 | -0.039 | -0.038 |  |  | 0.096 | -0.028 | -0.134 | 0.122 | 0.003 | 0.049 | -0.024 |  | -0.006
DHCR7 (UniProt Q9UBM7) | -0.003 | 0.192 | 0.089 | -0.029 | -0.304 | -0.055 | 0.051 | 0.049 | -0.056 | 0.428 (active) | -0.005 | -0.282 | -0.005 | -0.109 | 0.05 | 0.257 | -0.016 | -0.167 | 0.166 | -0.085
EIF2AK1 (UniProt Q9BQI3) | 0.023 | 0.015 | 0.045 | -0.007 | 0.137 | -0.028 | 0.053 | 0.068 | -0.024 | -0.162 | 0.171 |  |  | -0.068 |  | 0.19 | 0 | -0.035 | -0.025 | 0.015
DNAJC24 (UniProt Q6P3W2) | -0.054 | 0.055 | -0.004 | -0.028 |  | 0.05 | -0.024 | 0.038 | 0.01 | -0.079 |  | 0.019 | -0.054 | 0.053 | 0.016 | -0.1 | -0.201 | 0.084 | 0.06 | -0.031
ELMO1 (UniProt Q92556) | 0.06 | -0.019 |  | 0.163 |  |  | -0.043 | 0.033 | -0.299 | 0.033 |  | -0.038 | 0.026 | 0.03 | -0.001 |  | 0.06 |  | -0.087 | 0
DCP2 (UniProt Q8IU60) | -0.211 | 0.779 (active) | 0.009 | -0.049 |  | 0.219 | 0.095 | 0.147 | -0.045 |  |  |  |  | 0.02 |  | -0.021 | -0.033 | -0.112 |  | 0.119
DNM2 isoform 4 (UniProt P50570) | -0.302 | -0.087 | -0.087 | 0.159 | 0.126 |  | 0.5 | -0.203 | 0.092 | 0.154 | 0.062 | -0.006 | 0.047 | -0.007 | -0.047 | 0.006 | 0.005 |  | 0.108 | -0.039
EIF3J isoform 2 (UniProt O75822) | 0.035 | 0.049 |  | 0.161 |  | -0.136 | -0.038 | 0.011 |  | -0.033 |  | -0.101 | -0.016 | 0.017 | -0.013 |  |  | 0.078 | 0.1 | -0.043
EIF4E2 (UniProt O60573) | 0.151 | -0.018 | 0.085 | 0.037 |  | 0.044 | 0.07 | -0.069 | -0.087 | -0.055 |  | -0.094 | -0.052 | -0.232 | -0.004 | 0.082 | -0.059 | -0.127 | 0.035 | -0.027
DPYSL2 (UniProt Q16555) | 0.034 | 0.025 | 0.023 | 0.33 | -0.015 | -0.012 | 0.082 | 0.069 |  | -0.114 | 0.081 | 0.046 | -0.063 | 0 | 0.079 | 0.042 |  | 0.015 | -0.048 | -0.09
FAM118B (UniProt Q9BPY3) | 0.099 | -0.169 | 0.107 |  | -0.101 | 0.019 |  | -0.003 | 0.046 | -0.083 | 0.028 | -0.114 | -0.106 |  | 0.022 | 0.014 | 0.02 | -0.083 | 0.015 | -0.007
ELAC1 (UniProt Q9H777) | -0.045 | 0.011 | -0.137 | 0.062 | -0.021 |  | 0.004 | 0.007 |  |  | 0.124 | 0.145 | -0.111 | -0.073 | -0.103 | -0.032 |  | 0.036 |  | -0.13
